Screening results deposited in PubChem by Johns Hopkins Ion Channel Center.
This is a sample that favours compounds with a hit; in the whole collection about 1.6% have one here.
KCNQ2 block: inhibitors of rat KCNQ2 potassium channel; O88943; CHO-K1 KCNQ2, FluxOR thallium flux, 20 min; stronger effect = lower value; B-score at 10 µM; actives 1.1% (n = 310,000); AID 2156;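 active means fluorescence ratio B-score at most minus 3 library SDs, with starting brightness B-score within 2 library SDs, cut at about -5.5 in these data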
Target sequence (O88943 whole entry, looked up): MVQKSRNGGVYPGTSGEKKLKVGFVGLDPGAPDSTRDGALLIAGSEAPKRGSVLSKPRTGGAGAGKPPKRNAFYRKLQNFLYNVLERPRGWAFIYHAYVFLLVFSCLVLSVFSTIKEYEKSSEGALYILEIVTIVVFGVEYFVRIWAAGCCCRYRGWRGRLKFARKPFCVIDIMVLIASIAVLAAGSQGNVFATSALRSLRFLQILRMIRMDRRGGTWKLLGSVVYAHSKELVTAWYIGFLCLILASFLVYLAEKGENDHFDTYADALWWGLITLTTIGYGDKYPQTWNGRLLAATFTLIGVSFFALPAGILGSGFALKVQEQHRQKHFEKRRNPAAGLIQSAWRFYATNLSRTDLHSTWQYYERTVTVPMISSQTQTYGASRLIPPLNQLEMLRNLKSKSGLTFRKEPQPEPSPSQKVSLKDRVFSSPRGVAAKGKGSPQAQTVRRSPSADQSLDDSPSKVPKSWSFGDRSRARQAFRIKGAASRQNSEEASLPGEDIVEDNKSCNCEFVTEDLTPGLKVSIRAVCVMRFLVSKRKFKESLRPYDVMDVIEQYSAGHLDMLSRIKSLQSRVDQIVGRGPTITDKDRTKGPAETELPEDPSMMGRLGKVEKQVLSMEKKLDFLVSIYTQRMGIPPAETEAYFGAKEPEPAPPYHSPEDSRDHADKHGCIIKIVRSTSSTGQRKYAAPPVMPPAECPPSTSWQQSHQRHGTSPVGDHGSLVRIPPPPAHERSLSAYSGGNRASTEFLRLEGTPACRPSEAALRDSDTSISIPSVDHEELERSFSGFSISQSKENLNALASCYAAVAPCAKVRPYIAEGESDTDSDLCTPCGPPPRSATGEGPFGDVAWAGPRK
KCNQ2 enhance: KCNQ2 (rat) channel potentiation. O88943. actives 0.54% (n = 310,000). B-score at 10 µM. CHO-K1 KCNQ2, FluxOR thallium flux fluorescence; stronger effect = higher value;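 active means fluorescence ratio B-score at least 3 SD of library B-scores, with initial fluorescence B-score within 3 of them, cut at about 5.3 in these data; same plate scores as AID 2156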;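 further: B-score of peak minus minimum over baseline fluorescence ratio after K+ and Tl+ stimulus; positive B-score means potentiation of KCNQ2 with more thallium influx and brighter signal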
Starred values were filed as active, the others as inactive.

Cc1ccc(C(=O)Nc2c(-c3cccs3)nc3cc(C)ccn23)cc1 was read as KCNQ2 block inactive and KCNQ2 enhance 0.53.
Screening CCOc1ccc2nc(N3CCCCCC3)sc2c1 returned KCNQ2 block inactive and KCNQ2 enhance 1.
O=C1NC(=Nc2ccccc2Cl)S/C1=C\c1ccc(C(=O)O)cc1 was read as KCNQ2 block inactive.
O=S(=O)(c1ccc(Cl)cc1)N1CCCC1c1nc(-c2ccc(Cl)cc2)no1 (stereo not drawn) was read as KCNQ2 block inactive.
`Cc1ccc(-c2csc(N3CCN(S(=O)(=O)c4ccc5c(c4)NC(=O)CO5)CC3)n2)cc1` gave KCNQ2 block inactive and KCNQ2 enhance 0.14.
CCOC(=O)c1c(NC(=O)C(Sc2ccccc2)c2ccccc2)sc(C(N)=O)c1C (stereo not drawn) was read as KCNQ2 block inactive.
For CC(Oc1ccc(Cl)cc1Cl)C(=O)NCCCCc1ccccc1 (stereo not drawn) the results were KCNQ2 block inactive.
O=C(NCC1COc2ccccc2O1)c1ccc(Br)s1 (stereo not drawn) was read as KCNQ2 block -6.2* and KCNQ2 enhance -6.2.
Screening CCOc1ccc(NC(=S)N2CCC(C(O)(c3ccccc3)c3ccccc3)CC2)cc1 returned KCNQ2 block inactive and KCNQ2 enhance 6.5*.
For CC(C)n1c2ccccc2c2nnc(SCC(=O)Nc3ccccc3C(=O)O)nc21 the results were KCNQ2 block inactive and KCNQ2 enhance 0.7.
`Cc1ccc(-n2cc(-c3ccccc3)c3c(N4CCOCC4)ncnc32)cc1` gave KCNQ2 block inactive.
For CC1CCN(C(=O)C(Cc2ccccc2)n2cccc2)CC1 (stereo not drawn) the results were KCNQ2 block inactive.
Screening CCC/C=N/NC(=O)c1[nH]c2c([N+](=O)[O-])cccc2c1C returned KCNQ2 block inactive and KCNQ2 enhance 0.15.
Cc1cc(C(=O)NCc2ccc3c(c2)OCO3)ccc1[N+](=O)[O-] was read as KCNQ2 block inactive and KCNQ2 enhance 3.6.
Screening O=C(COc1ccc(C(=O)O)cc1)Nc1cccc(C(F)(F)F)c1 returned KCNQ2 block inactive and KCNQ2 enhance 0.74.
For O=C(C[n+]1cc(Br)cc2ccccc21)c1ccc(Cl)cc1 the results were KCNQ2 block -7.5* and KCNQ2 enhance -7.5.
`COc1ccc(OC)c(-c2cc(C(=O)Nc3cccc(Cl)c3)no2)c1` gave KCNQ2 block -7.5* and KCNQ2 enhance -7.5.
For O=C(NC1CCCCC1)C(c1ccc(F)cc1)N(CCCN1CCOCC1)C(=O)c1ccc(CN2CCOCC2)o1 (stereo not drawn) the results were KCNQ2 block inactive and KCNQ2 enhance 0.14.
Screening CCCN(Cc1nnc(-c2ccccc2Cl)o1)C(=O)c1oc2ccccc2c1C returned KCNQ2 block inactive.
`O=C(Cc1cccs1)N1CCN(c2ccc([N+](=O)[O-])cc2)CC1` gave KCNQ2 block -5.5* and KCNQ2 enhance -5.5.
`O=C(Cn1nc(C(F)(F)F)cc1C1CC1)NCc1ccccc1F` gave KCNQ2 block inactive and KCNQ2 enhance 1.4.
For O=C(CSc1nncs1)Nc1nnc(-c2ccccc2)o1 the results were KCNQ2 block inactive.
Cc1ccccc1-n1nc2c(c1NC(=O)c1ccco1)CS(=O)(=O)C2 was read as KCNQ2 block inactive and KCNQ2 enhance 0.64.
CCOc1ccccc1-c1ccc(C(=O)NCc2ccccc2)o1 was read as KCNQ2 block -5.8* and KCNQ2 enhance -5.8.
For CC1(C)C(=S)N(Cc2ccccc2)c2ccccc21 the results were KCNQ2 block -6.6* and KCNQ2 enhance -6.6.
CC12CCC(C(=O)Nc3cccc(Cl)c3)(C(Br)C1=O)C2(C)C (stereo not drawn) was read as KCNQ2 block inactive and KCNQ2 enhance 7*.
CC(=O)SC(C[N+](=O)[O-])c1cn(C(C)=O)c2ccccc12 (stereo not drawn) was read as KCNQ2 block -5.6* and KCNQ2 enhance -5.6.
Screening COc1cccc(C(=O)Nc2ccccc2OC(F)(F)F)c1 returned KCNQ2 block inactive.
`CCC1(C)Cc2ccccc2-c2nc(-c3ccccc3)oc(=O)c21` (stereo not drawn) gave KCNQ2 block -5.5* and KCNQ2 enhance -5.5.
`CC(C)[C@H](NC(=O)c1c(F)cccc1F)C(=O)Nc1cccc(Br)c1` gave KCNQ2 block inactive and KCNQ2 enhance 2.
O=C1NC(=O)C(Cc2c[nH]c3ccccc23)N1 (stereo not drawn) was read as KCNQ2 block inactive and KCNQ2 enhance 2.4.
Cc1ccccc1C(=O)NNC(=S)NC(=O)c1ccc(Cl)cc1Cl was read as KCNQ2 block inactive and KCNQ2 enhance 1.9.
`CN(Cc1ccccc1Cl)C(=O)C1CCC(=O)N(C2CCCCCC2)C1` (stereo not drawn) gave KCNQ2 block inactive.
O=C(CN1CCCC1)N1c2ccccc2Sc2ccccc21 was read as KCNQ2 block inactive and KCNQ2 enhance 1.9.
For Cc1sc2ncn(-n3c(C)ccc3C)c(=O)c2c1C the results were KCNQ2 block -5.7* and KCNQ2 enhance -5.7.
For CCN(CC)CCNC(=O)c1c(C)n(-c2ccccc2)c2cc(Br)c(OC)cc12 the results were KCNQ2 block -5.8* and KCNQ2 enhance -5.8.
O=C(Nc1nnc(-c2ccccc2)o1)c1cc(Cl)sc1Cl was read as KCNQ2 block inactive and KCNQ2 enhance 4.4.
Screening O=C(c1ccc(Cl)c(Cl)c1)N1CCC(=O)N(C(COCc2cccc(Cl)c2)Cc2ccccc2)CC1 (stereo not drawn) returned KCNQ2 block -6.2* and KCNQ2 enhance -6.2.
`c1ccc2c(-c3cn4ccccc4n3)c[nH]c2c1` gave KCNQ2 block inactive.
Screening CCc1ccccc1NC1=NCC(=O)N1Cc1ccc(OC)cc1 returned KCNQ2 block inactive.
Screening Cc1ccc(O)c(C(CC(=O)NCc2ccco2)c2ccccc2)c1 (stereo not drawn) returned KCNQ2 block inactive and KCNQ2 enhance 16*.
Screening Cc1cccc(N=Nc2ccc(O)c3ncccc23)c1 returned KCNQ2 block inactive and KCNQ2 enhance 6.9*.
Cc1onc(-c2ccccc2Cl)c1C(=O)N[C@@H](C)c1ccccc1 was read as KCNQ2 block inactive.
For CCCN1C(=O)/C(=C/c2ccc(C)s2)SC1=Nc1ccc(OC)cc1 the results were KCNQ2 block -6.2* and KCNQ2 enhance -6.2.
CCOC(=O)c1cnc2ccc(C)cc2c1Sc1ccc(F)cc1 was read as KCNQ2 block -5.5* and KCNQ2 enhance -5.5.
Screening C[C@@H]1CC=C[C@H]2[C@H]1C(=O)N(Cc1ccccc1)[C@H]2c1ccc2ccccc2c1Br returned KCNQ2 block -7.5* and KCNQ2 enhance -7.5.
Screening COc1cccc(C(=O)NNS(=O)(=O)c2ccc(C)cc2)c1 returned KCNQ2 block inactive.
COc1cc(OC)cc(C(=O)NC(C(=O)N2CCc3ccccc3C2)C(C)C)c1 (stereo not drawn) was read as KCNQ2 block inactive.
`Brc1ccc(CNCc2cccs2)cc1` gave KCNQ2 block inactive.
O=C(N/N=C/c1cccc([N+](=O)[O-])c1)c1ccccc1-n1cccc1 was read as KCNQ2 block inactive and KCNQ2 enhance 1.5.
